The entries come from a sample that favours hits as a whole.
Anaer choline gr: growth inhibitors of anaerobic choline-fed gram-negatives, minimal medium, absorbance. calls only. Gram-negative bacterium anaerobic choline minimal medium; stronger effect = lower value. 55,000 tested, 0.2% active. AID 1963822, 2024; call rule not given here
The depositor's hits bear a star; i = inactive; + = active, no number; ! = not active in a repeat.

SMILES	Anaer choline gr
Cc1onc(-c2c(F)cccc2Cl)c1C(=O)N[C@@H]1C(=O)N2C(C(=O)O)C(C)(C)S[C@H]12 (stereo partly specified)	i
C=CCSc1nc2c(c(=O)[nH]1)C(c1ccncc1)C(C(=O)OC(C)C)=C(C)N2 (stereo unspecified)	i
Cc1sc2cc(C(=O)N3CCC4(CC3)OCCO4)[nH]c2c1CN1CCCCC1	i
O=C(Cn1ccc2c(SCc3ccc(F)cc3)nccc21)NCc1ccc(N2CCOCC2)cc1	i
CC1CCc2noc(NC(=O)c3ccc(C(C)(C)C)cc3)c2C1 (stereo unspecified)	i
Cc1[nH]c(C)c(S(=O)(=O)N2CCC(C(=O)N3CCN(C4CCCCC4)CC3)CC2)c1C(=O)N1CCCC1	+
O=C(NCc1ccnc(N2CCSCC2)c1)Nc1cc(F)ccc1F	i
O=C(Nc1ccc(N2CCC(Cc3ccccc3)CC2)cc1C(=O)O)c1ccccc1Cl	+
O=C1Nc2ccccc2C1Cc1ccc(Cl)cc1 (stereo unspecified)	+
CC[N+](CC)(CC)CCOc1ccc(/C=C/c2ccccc2)cc1	+!
CN(C)S(=O)(=O)c1ccc(-c2nc(C#N)c(N3CCc4ccccc4C3)o2)cc1	i
COCCNC(=O)C1CCCN(c2cc(=O)n(C)c(=O)n2C)C1 (stereo unspecified)	i
CCCC(=O)N1CCCC1C(=O)N1CCCCC1C (stereo unspecified)	+
COC(=O)c1ccc(C2Nc3c(C)cc(C)cc3[C@H]3OCC[C@@H]23)cc1 (stereo partly specified)	i
Cc1nn(-c2ccccc2)c2ccn(CC(=O)NCCN3CCN(C)CC3)c(=O)c12	i
CCN1CCCC1CNC(=O)c1c(O)c(Cl)cc(Cl)c1OC (stereo unspecified)	i
Cn1c(=O)c2cn3c(c2n(C)c1=O)C(c1ccc(O)c(O)c1)Nc1ccccc1-3 (stereo unspecified)	i
COC(=O)c1ccc(C(=O)Nc2sc3c(c2-c2nc4ccccc4s2)CCN(C(C)C)C3)cc1	i
COc1ccc(CNc2ccc(C(=O)N3CCc4ccccc43)nn2)cc1	+
CC(C)c1nnc(-c2ccc(S(=O)(=O)N3CCCCC3)o2)o1	i
O=C(COc1ccc(Cl)cc1)Nc1cccc(OCc2cc(=O)n3ccccc3n2)c1	i
O=c1[nH]cnc2c1ncn2C1O[C@H](CO)[C@@H](O)[C@H]1O (stereo partly specified)	i
NC[C@@H]1O[C@H](c2ccccc2)Cc2c1ccc(O)c2O	i
CC(C)c1nnc(-c2ccc(S(=O)(=O)N3CCN(C(C)C)CC3)o2)o1	i
COc1ccccc1N1CCN(c2ccc(C(=O)N3CCc4ccccc43)nn2)CC1	i
SMILES	Anaer choline gr
CCOc1cccc(C2Nc3ccccc3-n3cc4c(=O)n(C)c(=O)n(C)c4c32)c1O (stereo unspecified)	i
CCS(=O)(=O)c1ccc(-c2ccc(NC(=O)c3ccc(OC)cc3)cc2)nn1	i
CCC(C)NS(=O)(=O)c1ccc2c(c1)N(Cc1noc(C3CCC3)n1)C(=O)CO2 (stereo unspecified)	i
CCCCC[C@H](O)/C=C/[C@@H]1[C@@H](C/C=C/CCCC(=O)O)[C@H](O)C[C@H]1O	i
COCC1=C(C(=O)OC(C)OC(=O)OC(C)C)N2C(=O)C(NC(=O)C(=NOC)c3csc(N)n3)C2SC1 (stereo unspecified)	i
Cc1ccc(-c2noc3ncnc(N4CCC(C(=O)N(C)c5cc(C)ccc5C)CC4)c23)cc1	i
Cn1c(SCC(=O)N2CCCc3ccccc32)nc2cc(-c3ccccc3)sc2c1=O	i
CC(C)c1nnc(-c2ccc(S(=O)(=O)N3CCCC3)o2)o1	i
Cc1noc2ncnc(NC(C)C)c12	i
O=C(NCc1ccnc(N2CCCCC2)c1)Nc1ccc(F)c(Cl)c1	+
Cc1noc2ncn(Cc3ccccc3)c(=O)c12	i
CNC(=O)C1CCN(Cc2noc(-c3ccc(F)cc3)n2)CC1	i
COC(=O)c1cnc[nH]c1=O	i
Cc1nc(CN2C(=O)COc3ccc(S(=O)(=O)N4CCCC4)cc32)no1	i
CC(C)CN1CCN(S(=O)(=O)c2ccc(-c3nnc(C(C)C)o3)o2)CC1	+
Cc1nc2sccn2c(=O)c1NC(=O)Cc1ccc(Cl)cc1	i
